# Data from PubChem BioAssay.
# Unmarked numbers belong to inactive results. For some of these results: Measured potencies and affinities stand elsewhere. Activity calls are given as the source filed them. Unless noted, how the calls were made is not given here.
# Experiments:
# [1] = antimalarial activity against Dd2 strain (AID 2302;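 active means growth inhibition above 50% at the single 2 µM test dose, taken to imply half-maximal potency below 2 µM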;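 further: 0% = DMSO untreated growth and 100% = chloroquine plus artemisinin killed control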); conditions: P. falciparum Dd2 in RBCs, LDH growth readout, 72 h; at 2 µM; hits give high values
# [2] = human hepatoma cell viability loss – ATP luminescence, cytotoxicity control for P. falciparum antimalarial project, primary screen (AID 2303;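 active means inhibition above 50%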;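 further: 0% = DMSO wells and 100% = digitonin-killed cells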); conditions: HepG2 viability, 24-48 h, at 10 µM, hits give high values
# [3] = molecular target: L-lactate dehydrogenase (Plasmodium falciparum (isolate CDC / Honduras)) (UniProt Q27743); assay: PfLDH activity inhibition – cell lysate, 3D7 strain, counter-screen for P. falciparum growth inhibition project (AID 2304);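 further: 0% = vehicle and 100% = reference inhibitor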; conditions: P. falciparum 3D7 crude extract, LDH APAD/NBT absorbance; at 2 µM; hits give high values
# [4] = inhibition of 3D7 malaria parasite growth – strain 3D7 (AID 2306);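 further: 0% = DMSO wells and 100% = chloroquine plus artemisinin control wells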; conditions: P. falciparum 3D7 erythrocytic growth, LDH absorbance, 72 h; at 2 µM; hits give high values
# [5] = molecular target: Calcium-dependent protein kinase 1 (Plasmodium falciparum (isolate 3D7)) (UniProt P62344); assay: PfCDPK1 kinase inhibitors, biochemical, TCAMS library (AID 1159585; cut-off not given, nearly all actives have IC50 up to about 0.98 µM;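 further: inhibitors leave more ATP so luminescence rises with inhibition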); conditions: recombinant PfCDPK1, Kinase-Glo ATP depletion luminescence
# [6] = molecular target: Plasmodium falciparum protein kinase 6 (PK6, PF3D7_1337100) (UniProt Q8IDW1); assay: PfPK6 kinase inhibitors, biochemical, TCAMS library (AID 1159586); conditions: recombinant PfPK6, Kinase-Glo ATP depletion luminescence
# [7] = molecular target: Protein kinase 7 (PK7), Plasmodium falciparum 3D7 (PF3D7_0213400) (UniProt Q7YTF7); assay: inhibition of Plasmodium PK7 catalytic activity – biochemical, TCAMS antimalarial set, Kinase-Glo luminescence (AID 1159587); conditions: recombinant PfPK7, Kinase-Glo ATP depletion luminescence
# [8] = molecular target: Calcium-dependent protein kinase 4 (Plasmodium falciparum (isolate 3D7)) (UniProt Q8IBS5); assay: PfCDPK4 kinase inhibitors, biochemical, TCAMS library (AID 1159588; cut-off not given, nearly all actives have IC50 up to about 0.91 µM); conditions: recombinant PfCDPK4, Kinase-Glo ATP depletion luminescence
# Sequence of Calcium-dependent protein kinase 4 (Plasmodium falciparum (isolate 3D7)) (Q8IBS5 whole entry, looked up): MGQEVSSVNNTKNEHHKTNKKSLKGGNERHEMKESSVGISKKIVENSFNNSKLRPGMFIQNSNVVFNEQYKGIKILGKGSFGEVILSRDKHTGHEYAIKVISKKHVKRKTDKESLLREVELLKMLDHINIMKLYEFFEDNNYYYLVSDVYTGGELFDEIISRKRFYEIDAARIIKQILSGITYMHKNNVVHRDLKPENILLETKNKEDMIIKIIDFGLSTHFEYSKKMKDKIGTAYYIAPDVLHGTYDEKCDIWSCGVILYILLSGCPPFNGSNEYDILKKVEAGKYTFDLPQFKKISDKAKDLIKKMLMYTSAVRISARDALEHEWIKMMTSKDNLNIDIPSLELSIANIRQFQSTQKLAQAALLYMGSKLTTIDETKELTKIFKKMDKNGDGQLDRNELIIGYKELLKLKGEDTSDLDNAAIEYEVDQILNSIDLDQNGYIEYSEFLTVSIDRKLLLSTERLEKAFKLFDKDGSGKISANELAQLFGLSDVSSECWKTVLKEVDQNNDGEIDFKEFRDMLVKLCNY
# Sequence of Plasmodium falciparum protein kinase 6 (PK6, PF3D7_1337100) (Q8IDW1 1-305): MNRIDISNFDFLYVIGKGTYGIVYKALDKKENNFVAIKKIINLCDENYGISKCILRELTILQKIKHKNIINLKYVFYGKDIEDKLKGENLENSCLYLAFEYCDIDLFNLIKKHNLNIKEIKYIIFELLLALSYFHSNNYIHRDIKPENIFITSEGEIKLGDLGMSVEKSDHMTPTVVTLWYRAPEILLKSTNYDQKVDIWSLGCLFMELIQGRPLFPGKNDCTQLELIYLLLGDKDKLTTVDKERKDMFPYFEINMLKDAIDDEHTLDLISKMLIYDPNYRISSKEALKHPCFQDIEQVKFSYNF
# Sequence of Calcium-dependent protein kinase 1 (Plasmodium falciparum (isolate 3D7)) (P62344 whole entry, looked up): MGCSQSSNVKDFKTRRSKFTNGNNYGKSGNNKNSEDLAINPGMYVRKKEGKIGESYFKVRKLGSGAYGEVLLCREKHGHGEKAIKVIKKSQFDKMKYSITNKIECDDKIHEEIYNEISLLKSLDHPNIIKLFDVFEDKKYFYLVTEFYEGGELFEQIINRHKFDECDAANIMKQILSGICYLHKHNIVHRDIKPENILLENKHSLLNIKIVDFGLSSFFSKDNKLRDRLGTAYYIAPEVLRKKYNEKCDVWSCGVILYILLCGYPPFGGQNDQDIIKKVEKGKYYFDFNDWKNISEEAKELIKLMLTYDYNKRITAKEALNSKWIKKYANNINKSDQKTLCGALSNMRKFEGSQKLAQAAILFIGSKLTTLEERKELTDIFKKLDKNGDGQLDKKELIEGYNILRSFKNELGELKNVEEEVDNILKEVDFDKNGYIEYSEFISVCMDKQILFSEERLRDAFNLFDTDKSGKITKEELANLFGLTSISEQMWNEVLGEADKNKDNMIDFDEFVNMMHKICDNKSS
# Sequence of Protein kinase 7 (PK7), Plasmodium falciparum 3D7 (PF3D7_0213400) (Q7YTF7 1-343): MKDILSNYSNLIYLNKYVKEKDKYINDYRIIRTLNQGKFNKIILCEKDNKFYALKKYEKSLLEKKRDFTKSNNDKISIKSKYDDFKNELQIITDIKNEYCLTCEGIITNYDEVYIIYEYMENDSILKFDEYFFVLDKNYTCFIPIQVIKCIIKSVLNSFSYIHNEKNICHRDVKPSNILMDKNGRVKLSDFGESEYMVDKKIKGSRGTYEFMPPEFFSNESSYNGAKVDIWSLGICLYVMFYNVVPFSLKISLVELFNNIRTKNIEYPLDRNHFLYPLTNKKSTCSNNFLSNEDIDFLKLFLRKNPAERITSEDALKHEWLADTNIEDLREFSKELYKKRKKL
# Sequence of L-lactate dehydrogenase (Plasmodium falciparum (isolate CDC / Honduras)) (Q27743 whole entry, looked up): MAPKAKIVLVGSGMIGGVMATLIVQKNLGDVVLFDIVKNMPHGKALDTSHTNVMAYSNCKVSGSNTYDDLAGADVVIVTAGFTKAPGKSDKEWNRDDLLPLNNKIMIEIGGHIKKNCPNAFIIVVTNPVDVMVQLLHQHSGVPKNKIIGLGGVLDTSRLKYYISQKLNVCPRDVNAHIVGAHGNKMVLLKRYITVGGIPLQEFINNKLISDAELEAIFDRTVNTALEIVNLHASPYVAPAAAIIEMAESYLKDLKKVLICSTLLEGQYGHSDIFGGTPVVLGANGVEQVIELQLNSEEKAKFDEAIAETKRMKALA
SMILES,growth inhibition [1],inhibition [2],inhibition [3] [%],growth inhibition [4],outcome [5],outcome [6],outcome [7],outcome [8]
O=C(Nc1ccc(N2CCN(Cc3ccccc3)CC2)cc1)c1cccs1,86% (active),-1%,2,87% (active),inactive,inactive,inactive,inactive
CCOC(=O)c1c(NC(NC(=O)c2ccc(C(C)(C)C)cc2)C(Cl)(Cl)Cl)sc2c1CCCC2 (stereo not drawn),94% (active),1%,-3,98% (active),inactive,inactive,inactive,inactive
Cc1ccc(S(=O)(=O)n2nccc2-c2c(-c3ccc(Cl)cc3)noc2C)cc1,97% (active),-1%,-2,97% (active),inactive,inactive,inactive,inactive
CCN(CC)CCON=Cc1cc(C)c2[nH]c3ccc(OCc4ccccc4)cc3c2c1C,29%,29%,1,98% (active),inactive,inactive,inactive,inactive
Cn1nc(C(F)(F)F)c(-c2ccc(Br)cc2)c1NC(=O)Cc1ccccc1F,100% (active),6%,-1,102% (active),inactive,inactive,inactive,inactive
O=C(Nc1cccc(-c2cccc(-c3nc4ccccc4[nH]3)c2)c1)c1csnn1,27%,31%,5,90% (active),inactive,inactive,inactive,inactive
CCCC(C)Nc1nc(C)cc(N[C@@H](Cc2ccccc2)C(=O)Nc2ccccc2)n1 (stereo partly drawn),67% (active),50% (active),-2,100% (active),inactive,inactive,inactive,inactive
FC(F)(F)c1cccc(CCNc2nccc(NCc3ccccc3Cl)n2)c1,38%,31%,1,89% (active),inactive,inactive,inactive,inactive
O=C1[C@H]2C(c3ccc(Cl)c(Cl)c3)N3CC(OCc4ccccc4)CC3(C(=O)O)[C@H]2C(=O)N1c1ccc(Br)cc1 (stereo partly drawn),86% (active),14%,2,104% (active),inactive,inactive,inactive,inactive
COc1ccc2nc(C)cc(Nc3ccc(N4CCN(C)CC4)cc3)c2c1,3%,1%,-1,101% (active),inactive,inactive,inactive,inactive
CCCCn1c(=N)c(C(=O)NCc2cccnc2)cc2c(=O)n3cccc(C)c3nc21,47%,7%,-2,101% (active),inactive,inactive,inactive,inactive
OC1(c2ccc(Br)cc2)CCN(C2CCN(Cc3ccccc3)CC2)CC1,18%,8%,8,100% (active),inactive,inactive,inactive,inactive
Cc1cc(N(C)C)nc(Nc2ccc(NC(=O)c3c(F)cccc3Cl)cc2)n1,36%,15%,4,90% (active),inactive,inactive,inactive,inactive
CCCc1cc(Cc2cnc(N)nc2N)cc(CCC)c1OCCCCC(=O)OC,-5%,-7%,-5,94% (active),inactive,inactive,inactive,inactive
N#Cc1ccc2c(c1)CCN(CCC1CCC(NC(=O)c3ccc(-c4ccccn4)s3)CC1)CC2 (stereo not drawn),9%,16%,1,92% (active),inactive,inactive,inactive,inactive
COc1ccc(Cl)cc1C(=O)Nc1ccc(-c2nc3ccccc3[nH]2)cc1,39%,42%,-7,92% (active),inactive,inactive,inactive,inactive
Fc1ccc(Nc2n[nH]c(CNC3CCN(Cc4ccc(Cl)c(Cl)c4)CC3)n2)cc1,36%,18%,5,101% (active),inactive,inactive,inactive,inactive
COc1cc2nc(C)nc(Nc3cccc(Br)c3)c2cc1OC,82% (active),0%,-8,101% (active),inactive,inactive,inactive,inactive
O=C(/C=C/c1ccc(Cl)c(Cl)c1)NCCCCCN1CCCN(C(=O)Nc2ccc(C(F)(F)F)cc2)CC1,7%,31%,3,102% (active),inactive,inactive,inactive,inactive
CCOC(=O)c1c(SCc2cccc(F)c2F)[nH]c2ccccc2c1=O,95% (active),1%,-2,98% (active),inactive,inactive,inactive,inactive
CN1CCC(N2CCN(Cc3ccc(-c4cccc(-c5nc6ccc(F)cc6[nH]5)c4)cc3)CC2)CC1,99% (active),67% (active),-1,101% (active),inactive,inactive,inactive,inactive

SMILES,growth inhibition [1],inhibition [2],inhibition [3] [%],growth inhibition [4],outcome [5],outcome [6],outcome [7],outcome [8]
NS(=O)(=O)Cc1cccc(-c2ccnc3ccc(-c4cccc(S(N)(=O)=O)c4)cc23)c1,42%,39%,-2,98% (active),inactive,inactive,inactive,inactive
Cc1cc(NN=Cc2cccc([N+](=O)[O-])c2)c2ccc(C(F)(F)F)cc2n1,51% (active),2%,1,101% (active),inactive,inactive,inactive,inactive
O=C(NCCc1ccccc1F)c1cc(Br)cc(N2CCN(c3ccncc3)CC2)c1,67% (active),29%,-2,97% (active),inactive,inactive,inactive,inactive
COc1cccc(C(=O)NC(C=Cc2ccccc2)c2cc(Cl)c3cccnc3c2O)c1 (stereo not drawn),58% (active),27%,-1,95% (active),inactive,inactive,inactive,inactive
COc1ccccc1CN1CCC(CNC(=O)c2cc(-c3cccc(C(F)(F)F)c3)cs2)C1 (stereo not drawn),1%,25%,4,84% (active),inactive,inactive,inactive,inactive
O=C(Nc1ccc(N2CCNCC2)cc1)c1ccn2ncc(-c3cccc(Cl)c3)c2n1,53% (active),79% (active),-2,96% (active),inactive,inactive,inactive,inactive
COc1ccc(C(=O)Nc2ccc3oc(-c4ccc(C(F)(F)F)cc4)cc3c2)cc1CCCN(C)C,27%,98% (active),-1,98% (active),inactive,inactive,inactive,inactive
Cn1cncc1C(=O)Nc1ccc(-c2ccc(-c3nc4ccc(C(F)(F)F)cc4[nH]3)cc2)cc1,33%,24%,5,102% (active),inactive,inactive,inactive,inactive
C[C@@H](N=C(Nc1ccc(-c2ccccc2)cc1)Nc1ccc(C#N)cc1O)c1ccc(Br)cc1,95% (active),9%,2,99% (active),inactive,inactive,inactive,inactive
O=C(/C=C/c1ccc(C(F)(F)F)cc1)N1CCc2cc3nccc(N4CCN5CCC[C@H]5C4)c3cc21,21%,-7%,-1,86% (active),inactive,inactive,inactive,inactive
COc1cc(C(=O)N2CCOC(CCN3CCC[C@H]3C(=O)Nc3ccccc3)(c3ccc(Cl)c(Cl)c3)C2)cc(OC)c1OC (stereo partly drawn),88% (active),3%,-2,98% (active),inactive,inactive,inactive,inactive
Cn1ccnc1-c1nc2ccccn2c1NCC(=O)Nc1ccccc1N1CCCCC1,57% (active),16%,-7,85% (active),inactive,inactive,inactive,inactive
Cc1ccc(O)c(-c2cc(C(=O)Nc3ccc(S(=O)(=O)N4CCCCC4)cc3)[nH]n2)c1,98% (active),31%,-4,94% (active),inactive,inactive,inactive,inactive
Cc1ccc(-c2nc3ccc(C(=O)NC4CCN(Cc5ccccc5)CC4)cc3[nH]2)cc1,53% (active),20%,-4,100% (active),inactive,inactive,inactive,inactive
CCCCCCN1CCC(NCc2ccc(OCCN3CCCC3)cc2)CC1,93% (active),23%,0,101% (active),inactive,inactive,inactive,inactive
CN1CCN(c2nsc3ccc(-c4ccc(NC(=O)Nc5ccccc5)cc4)cc23)CC1,98% (active),38%,-1,102% (active),inactive,inactive,inactive,inactive
O=C(C=Cc1cccc(F)c1)NC1CCC(CCN2CCc3ccc(-c4cnccn4)cc3CC2)CC1 (stereo not drawn),67% (active),51% (active),-1,100% (active),inactive,inactive,inactive,inactive
CCc1cc2c(Sc3nc4ccccc4[nH]3)ncnc2s1,98% (active),6%,2,97% (active),inactive,inactive,inactive,inactive
CCOC(=O)c1ccc(NC(=O)Nc2ccc(-c3cccc(-c4nc5ccc(F)cc5[nH]4)c3)cc2)cc1,100% (active),98% (active),2,102% (active),inactive,inactive,inactive,inactive
CCN(CC)C(C)(C)CN(Cc1ccc(-c2ccc(C(F)(F)F)cc2)cc1)C(=O)Cn1c(CCc2cccc(F)c2F)nc(=O)c2ccccc21,79% (active),53% (active),-2,91% (active),inactive,inactive,inactive,inactive
